Assays:
Format in all cases: functional
Plasmodium falciparum [1] = assay: GSK_TCMDC: Inhibition of Plasmodium falciparum 3D7 in whole red blood cells, using parasite LDH activity as an index of growth. Test compounds present at 2uM
Plasmodium falciparum [2] = assay: GSK_TCMDC: Inhibition of Plasmodium falciparum Dd2 in whole red blood cells, using parasite LDH activity as an index of growth. Test compounds present at 2uM
HepG2 = assay: GSK_TCMDC: Percent inhibition of human HepG2 cell line. Test compounds present at 10uM.

Structure (SMILES)	Inhibition (Plasmodium falciparum [1])	Inhibition (Plasmodium falciparum [2])	Inhibition (HepG2)
Cl.OCC(CO)(CO)NCc1ccc2c3c(cccc13)-c1ccccc1-2	87%	76%	73%
O=C(Nc1cccc(C(F)(F)F)c1)c1ccc(S(=O)(=O)NCC2CCCN2CC2CCCCC2)cc1.O=C(O)C(F)(F)F (stereo not drawn)	98%	3%	14%
Nc1ncnc2c1ncn2C(CO)Cc1ccc(O)cc1 (stereo not drawn)	93%	0%	0%
COc1ccc(Br)cc1/C=C/C(=O)Nc1ccc(C2CCCN(C)C2)cc1.O=CO (stereo not drawn)	100%	35%	18%
CCCCCN1CCC(CNS(=O)(=O)c2ccc(C(=O)Nc3cccc(C(F)(F)F)c3)cc2)CC1.O=C(O)C(F)(F)F	98%	13%	13%
N=C(N)NN=CC(=O)Nc1cc([N+](=O)[O-])cc([N+](=O)[O-])c1.O=S(=O)(O)O	100%	0%	0%
CCN(CC)CCCC(C)N=c1cc(C=Cc2ccc([N+](=O)[O-])cc2)[nH]c2ccc(OC)cc12 (stereo not drawn)	100%	100%	37%
CCC(O)c1ccc(Br)cc1NC(=O)c1cccc(Cl)c1 (stereo not drawn)	80%	52%	0%
O=C(NCCCCCN1CCC(c2c[nH]c3ccccc23)CC1)Nc1cccc(C(F)(F)F)c1	97%	11%	51%
c1csc(-c2nc(NCC3CCCO3)ncc2-c2ccsc2)n1 (stereo not drawn)	89%	83%	0%
O=S(=O)(c1ccccc1)C1CC1	89%	65%	0%

Source: ChEMBL document CHEMBL1157539, “Thousands of chemical starting points for antimalarial lead identification” (Nature, 2010)
